According to PubChem BioAssay (NCATS):
Values joined by “and” are separate entries in the source; they are usually repeats but may differ in a detail not shown here. Identical values can stand only once. Records with an inconclusive call do not appear. A call without a number means that no potency is given here. Values without a mark were called inactive. Active and inactive are the calls of the source. The call rests on the fitted dose curve; in most records, active means well fitted cell-killing curve with a large enough effect; inconclusive means small, poorly fitted or top-dose-only effect, or effect the other way; inactive means no such curve, though single readings can be large or run the other way.
Potency means the concentration at half of the fitted maximal effect.

Experiment: Viability qHTS for spleen associated tyrosine kinase inhibitor (SYKi) drug resistant MV4-11 cells (AID 1963824); further: nearly all actives have a fitted effect of over 35% in size
Settings: SYKi-resistant MV4-11 viability, CellTiter-Glo, 72 h; series mostly up to 45 µM
Excerpt: Department of Medicine, Hematology/Oncology
University Hospital Frankfurt, Germany.
Trials have shown promising clinical activity of the selective SYK inhibitor entospletinib in patients with high expressing HOXA9/MEIS1 acute leukemias. As the development of resistance mechanisms is a common problem in the use of targeted drugs, we performed a chemical library screen to identify drug sensitivities in SYK inhibitor resistant AML cells. […] Glucocorticoids are potent immunosuppressants which work in part by inhibiting the transcription of cytokine genes.
Described herein is a viability screen to look for activity in the SYK inhibitor drug resistant cell line against four NCATS compound libraries (MIPE 5.0, NPC, NPACT, and Kinase) totaling 11372 compounds. Active hits were reacquired for confirmation and further secondary assay testing.
SEQUENCE No. (e.g., 1, 2, 3, etc.); […] (e.g., Cells, Incubation, Reagent, etc.); VALUE; DESCRIPTION.
1; Media; 2uL; white, solid-bottom Corning assay plate.
2; Compounds; 23nL; Echo acoustic dispenser.
3; Cell; 5uL; 500 cells per well.
4: Incubation; 72hr; 37 C, 5% CO2, 95% humidity.
5; Reagent; 3uL; CellTiter-Glo reagent (Promega).
6; Incubation; 10min; room temperature.
7; Detection; Luminescence; ViewLux plate reader (PerkinElmer).
NOTES (numbers refer to Sequence numbers above
1. Quantitative high-throughput screening (qHTS) of small molecule compounds was conducted on drug resistant SYKi MV4-11 cell line.
2. Twenty-three nanoliter of small molecule compounds were added to each assay plates using the Echo acoustic dispenser (Beckman Coulter).
3. Cells were seeded into the assay plates at a final density of 500 cells in 5uL of media per well using the Multidrop Combi dispenser.
4. Plates were covered with stainless steel gasketed lids and incubated for 72 hours at standard cell culture conditions.
5. Viability was assessed by adding 3uL of CellTiter-Glo detection reagent (Promega).
6. Plates were covered with gasket lids and incubated for 10 minutes at room temperature.
7. Luminescence was measured on a ViewLux plate reader (PerkinElmer).
In the case of `COc1ccc(CNC(=O)c2cc(-c3cncc(Cl)c3)cnc2-c2ccccn2)nc1OC`, the Potency is reported as “inactive”. For `CCS(=O)(=O)N1CC(CC#N)(n2cc(-c3ncnc4[nH]ccc34)cn2)C1`, the Potency was 16.4 µM (active) and 10.5 µM (active). In the case of `c1ccc2c(Oc3nc(Nc4ccc(N5CCOCC5)cc4)c4ncn(C5CCCCC5)c4n3)cccc2c1`, the Potency is reported as 1.84 µM (active) and 4.17 µM (active). In the case of `COc1cncc(C#Cc2ccccn2)c1`, the Potency is reported as “inactive”. With `Cc1ncc([N+](=O)[O-])n1CC(O)CN1CCOCC1` (stereo not given) the Potency was “inactive”. For `CC(=O)N[C@@H](CCC(N)=O)C(=O)O`, the Potency was “inactive”. In the case of `CC1=C(C)C(=O)OC(C(C)C2C(O)CC3C4C5OC5C5(O)CC(OC6OC(CO)C(OC7OC(C)C(O)C(O)C7O)C(O)C6O)CC(O)C5(C)C4CCC32C)C1` (stereo not given), the Potency is reported as “inactive”. In the case of `Cc1oc2nc3c(c(NC(=O)CN4CCCC4=O)c2c1C)CCCC3`, the Potency is reported as “inactive”. For `Cc1ccc(S(=O)(=O)Cc2nc(-c3ccc(C(=O)NCc4cccnc4)cc3)oc2C)cc1`, the Potency was 0.0105 µM (active). With `CN(C)CCN(C)C(=O)c1ccc(NC(=O)Nc2ccc(-c3nc(N4CCOCC4)c4ccn(CC(F)(F)F)c4n3)cc2)cc1` the Potency was 0.0525 µM (active). With `NCCS` the Potency was “inactive”. With `CC1CNc2c(cccc2S(=O)(=O)N[C@@H](CCCN=C(N)N)C(=O)N2CC[C@@H](C)C[C@@H]2C(=O)O)C1` (stereo not given in full) the Potency was “inactive”. In the case of `CCN1C(=O)CNc2ncc(-c3ccc(-c4ncn[nH]4)nc3C)nc21`, the Potency is reported as 0.742 µM (active). For `CC[C@]12CCCN3CCc4c(n(c5ccccc45)C(=O)C1)[C@@H]32`, the Potency was 8.41 µM (active) and 23.1 µM (active). In the case of `CCCCCCCCCCCCCCCC(=O)O[C@H]1[C@@H](O)[C@@H](O)[C@@H]([C@H](NC(=O)[C@@H]2C[C@@H](CCC)CN2C)[C@H](C)Cl)O[C@@H]1SC`, the Potency is reported as 23.5 µM (active). With `CC(C)C(=O)Nc1ccc([N+](=O)[O-])c(C(F)(F)F)c1` the Potency was 10.6 µM (active) and 18.6 µM (active). With `C[C@]12C=CC(=O)C=C1CC[C@H]1[C@@H]3C[C@@H](O)[C@](O)(C(=O)CO)[C@@]3(C)C[C@H](O)[C@@]12F` the Potency was “inactive”. With `CC1CCN(C(c2ccc(F)cc2)c2ccc(C(C)C(=O)O)cc2-c2ccc(C(F)(F)F)cc2)CC1` (stereo not given) the Potency was 6.51 µM (active). For `NC[C@H](O)c1ccc(O)c(O)c1`, the Potency was “inactive”. In the case of `Cc1ccc(C(=O)Nc2cccc(C(F)(F)F)c2)cc1-c1ccc2nc(NCCN3CCOCC3)ncc2c1`, the Potency is reported as 366 nM (active) and 742 nM (active). With `C/C=C/c1ccc(O[C@@H]2O[C@H](CO)[C@@H](O)[C@H](O)[C@H]2O)c(OC)c1` the Potency was “inactive”. For `NC(=O)NC(=O)Cc1ccccc1`, the Potency was “inactive”. With `O=C(/C=C/c1ccccc1)OC[C@]12O[C@H]1[C@@H](O)[C@@H]1C=CO[C@@H](O[C@@H]3O[C@H](CO)[C@@H](O)[C@H](O)[C@H]3O)[C@@H]12` the Potency was “inactive”. For `CC1(C)S[C@@H]2[C@H](NC(=O)[C@H](NC(=O)N3CCN(S(C)(=O)=O)C3=O)c3ccccc3)C(=O)N2[C@H]1C(=O)O`, the Potency was “inactive”. Compound `N[C@@H](Cc1ccc(O)cc1)C(=O)O` has a viability, % of control of 81.6% [at 9.25 µM]. For `CC[C@H]1OC(=O)[C@H](C)[C@@H](O[C@H]2C[C@@](C)(OC)[C@@H](O)[C@H](C)O2)[C@H](C)[C@@H](O[C@@H]2O[C@H](C)C[C@H](N(C)C)[C@H]2O)[C@@](C)(O)C[C@@H](C)[C@@H]2N[C@@H](COCCOC)OC([C@H]2C)[C@]1(C)O`, the Potency was “inactive”. With `CN[C@@H]1[C@@H](O)[C@@H](O[C@@H]2[C@H](O)[C@H](O[C@H]3OC(CN)=CC[C@H]3N)[C@@H](N)C[C@H]2N)OCC1(C)O` (stereo not given in full) the Potency was “inactive”. For `CCC/C=C/C=C/C1CC(O)C(O)C(=O)C1CO` (stereo not given), the Potency was “inactive”. For `NCC1CCC(C(=O)Oc2ccc(CCC(=O)O)cc2)CC1` (stereo not given), the Potency was “inactive”. With `CC(C)(Cc1ccc2ccccc2c1)NC[C@@H](O)COc1cccc(Cl)c1C#N` the Potency was 6.61 µM (active). For `CC1=C[C@@H]2[C@H]3[C@@H]4O[C@@](C)(CC[C@H]4O)[C@H]3CC(=O)[C@]23C(=O)N[C@@H](CC(C)C)[C@@H]3[C@@H]1C`, the Potency was 8.05 µM (active). With `CC1(C)O[C@@H]2[C@@H](CO[C@@]3(COS(N)(=O)=O)OC(C)(C)O[C@@H]23)O1` the Potency was “inactive”. For `C#Cc1ccc(-c2ccccc2F)cc1`, the Potency was “inactive”. With `CCCCCN(CCCCC)C(=O)C(CCC(=O)O)NC(=O)c1ccc(Cl)c(Cl)c1` (stereo not given) the Potency was “inactive”. In the case of `C=C1C(=O)OC2/C=C(/C)CC/C=C(/C)CCC12` (stereo not given), the Potency is reported as 5.25 µM (active). With `CO[C@@H]1[C@@H](O[C@H]2O[C@@H](C)[C@H](O[C@@H]3C[C@](C)(O)[C@H](O)[C@@H](C)O3)[C@@H](N(C)C)[C@@H]2O)[C@@H](CC=O)C[C@@H](C)[C@@H](O[C@H]2CC[C@H](N(C)C)[C@H](C)O2)/C=C/C=C/C[C@@H](C)OC(=O)C[C@H]1O` the Potency was 10.3 µM (active). In the case of `Cc1cc(Cn2cnc3c2CC(C(=O)O)N(C(=O)C(c2ccccc2)c2ccccc2)C3)ccc1N(C)C` (stereo not given), the Potency is reported as “inactive”. In the case of `O=NN(CCCl)C(=O)NC1CCCCC1`, the Potency is reported as “inactive”. With `Cn1cc(Nc2cnccc2C(=O)O)c2cccnc21` the Potency was “inactive”. For `O=c1cc(-c2ccc(O)c(O)c2)oc2cc(O)cc(O)c12`, the Potency was 7.42 µM (active).
